Data from PubChem BioAssay AID463212 (Sanford-Burnham Center for Chemical Genomics, 2010).
Screen size: about 330,000 compounds; about 4,400 (1.3%) were called active. For the sample, actives were picked, then their nearest neighbours and some compounds at random. A number with no mark means an inactive call.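 How the source made its calls: active means growth inhibition of the mutant yeast at or above 50%; inactive means the rest.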

Test: growth inhibition of tim23-1 ts yeast – luminescence, uHTS, primary screen (AID 463212);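 further: temperature-sensitive mutant grown at 25 °C; plate controls were DMSO-treated mutant yeast for no effect and medium wells lacking yeast for full effect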
Conditions: S. cerevisiae tim23-1 growth, BacTiter-Glo luminescence, 24 h; at 20 µM; stronger effect = higher value

Row | Compound | inhibition
1 | Cc1ccc(S(=O)(=O)NC(=O)N2CCCN(Cc3ccc(F)cc3)CC2)cc1 | -9.12%
2 | COc1ccc(CNc2ncnc3ccccc23)cc1 | -0.028%
3 | O=C(N/N=C\c1cccc(Br)c1)c1ccccc1-n1cccc1 | 53.7% (active)
4 | O=C(NC(=S)NC1CCCCC1)c1ccc(Cl)cc1 | 67.3% (active)
5 | CCc1noc(C)c1C(=O)Nc1nc(-c2ccccc2)cs1 | 22.5%
6 | Cc1oc2c(c1C(=O)N1CCOCC1)C(=O)c1ccccc1C2=O | 69% (active)
7 | COc1ccc(/C=C2/C(=O)OCc3cc(OC)c(OC)cc32)c(OC)c1 | 23.4%
8 | CSc1ccc(S(=O)(=O)N2CCC(C(=O)NCc3ccncc3)CC2)cc1 | 0.185%
9 | O=[N+]([O-])c1ccccc1S(=O)(=O)Nc1cccc2cccnc12 | 57.4% (active)
10 | O=C(/C=C/c1ccccc1)N/C(=C/c1ccccc1)C(=O)Nc1ccccc1O | 19.1%
11 | Cc1ccccc1OCC(=O)Nc1ccc(N2CCN(C(=O)C(C)C)CC2)c(Cl)c1 | 52.8% (active)
12 | O=C(Nc1ccc(Br)cc1)c1cc(S(=O)(=O)Nc2ccccn2)ccc1Cl | -0.209%
13 | Cc1ccc2c(c1)c1ncnc(N3CCc4ccccc4C3)c1n2C | 51% (active)
14 | Cc1ccc2nc(Nc3ccccc3O)nc(-c3ccccc3)c2c1 | 24.4%
15 | CCC(=O)N1CCC(C(N)=O)(N2CCCCC2)CC1 | -3.89%
16 | CCCCN1C(=O)/C(=C(/C#N)C(N)=O)c2ccccc21 | 21.8%
17 | Cc1cc(C(=O)CCl)c(C)n1CC1COc2ccccc2O1 (stereo not drawn) | 34.4%
18 | CC(=O)c1ccc(NC(=O)C2CCCN2S(=O)(=O)c2cccs2)cc1 (stereo not drawn) | 14.8%
19 | Cc1csc(NC(=O)c2ccc(C)s2)n1 | 17%
20 | Cc1[nH]n(C(N)=S)c(=O)c1N=Nc1ccc(Cl)cc1Cl | 67% (active)
21 | O=C1Cc2ccccc2Sc2ccc(Cl)cc21 | 28.6%
22 | O=C(NCCSc1ncc(-c2ccccc2)[nH]1)c1ccco1 | -8.72%
23 | O=C(c1ccco1)N1CCN(C(=O)C2CCCN(S(=O)(=O)c3cccc4nsnc34)C2)CC1 (stereo not drawn) | 9.26%
24 | O=C(COC(=O)c1cc[n+]([O-])cc1)Nc1ccc(Cl)c(C(F)(F)F)c1 | 5.05%

Row | Compound | inhibition
25 | Cc1ccc(C(=O)N/C(=C\c2ccco2)C(=O)NC2CCS(=O)(=O)C2)cc1 (stereo not drawn) | 24.1%
26 | O=C(COC(=O)Cc1ccc([N+](=O)[O-])cc1)NC1CCCCCC1 | 19.1%
27 | COc1ccc(C(=O)ON=C2c3ccccc3-c3ccccc32)cc1OC | 0.197%
28 | COc1ccc(Cl)cc1NC(=O)CN(C)C(=O)c1cc(-c2cccs2)nn1-c1ccccc1 | 25.9%
29 | CCOc1ccc(C(C)C)cc1S(=O)(=O)n1nc(C)cc1C | 36.9%
30 | Cc1ccc(C(=O)OC2CCCN(C)C2)cc1 (stereo not drawn) | -2.9%
31 | COc1cc(NS(=O)(=O)c2ccc(NC(=O)c3ccc(S(=O)(=O)N4CCCCC4)cc3)cc2)ncn1 | 3.91%
32 | Nc1nnnn1CC(=O)N/N=C/c1ccc(-c2cccc(Cl)c2)o1 | 1.59%
33 | CC1Cn2c(nnc2-c2cccs2)S1 (stereo not drawn) | 3.29%
34 | O=C(NC(=S)NC1CCSC1=O)c1ccccc1F (stereo not drawn) | -11.9%
35 | O=C(O)c1cccc(NC(=S)N/N=C/c2c[nH]c3ccccc23)c1 | 7.37%
36 | COc1ccc(S(=O)(=O)N2CCOCC2)cc1NC(=O)CSc1cc(C)ccc1C | 7.5%
37 | Cc1cc(NC(=O)CSC2=NS(=O)(=O)c3cc(Cl)ccc3N2)no1 | 11.8%
38 | COc1ccc(C(=O)Nc2cc(C)c(NC(=O)c3ccccc3OC)cn2)cc1 | 28.7%
39 | O=C(CSc1cccc2cccnc12)N/N=C/c1cccnc1 | 52.9% (active)
40 | Cc1ccc(Nc2nc(-c3ccc(O)cc3O)cs2)nc1 | 65.9% (active)
41 | Cc1ccc(C(=O)COc2cccc(NC(=O)c3ccco3)c2)cc1 | 54.5% (active)
42 | O=C(O)c1cc(S(=O)(=O)N2CCCCCC2)c(Cl)cc1Cl | 8.13%
43 | CC(C)(C)n1nnnc1C(c1ccccc1F)N1CCN(C(=O)c2ccco2)CC1 (stereo not drawn) | 19.8%
44 | CC(C)(C)OC(=O)CNC(=O)c1[nH]cnc1C(=O)N[C@@H](CCCCN)C(=O)OC(C)(C)C | -2.18%
45 | CCOC(=O)c1c(NC(=O)c2ccc(S(=O)(=O)N(C)CC3CCCO3)cc2)sc2c1CC(C)(C)NC2(C)C (stereo not drawn) | 24%
46 | Cn1nc(C(F)(F)F)c2cc(C(=O)N3CCOCC3)sc21 | 3.93%
47 | Cc1cc(O)c(C(=O)/C=C/c2c(F)c(F)c(F)c(F)c2F)c(=O)o1 | 19.1%
48 | CC[C@@H]1Cc2cc(O)ccc2C2=C1c1ccc(O)cc1C[C@H]2CC | -6.54%

Row | Compound | inhibition
49 | CCOc1ccccc1NC(=O)Cn1nnc(C(=O)NCc2cccs2)c1N | 0.467%
50 | Cc1cc(OC(=O)c2c(Cl)cccc2Cl)nc(C)n1 | 23.1%
51 | O=C(Nc1ccc(Cl)cc1)Nc1nnc(/C=C/c2ccccc2)s1 | -4.19%
52 | C/C(=N\NC(=O)c1ccc(NS(=O)(=O)c2cccs2)cc1)c1ccc2ccccc2c1 | 10.6%
53 | O=c1ccc2c(-c3ccccc3S(=O)(=O)O)c3ccc(O)c(O)c3oc-2c1O | 56% (active)
54 | CCNC(=O)NC(=O)C(C)OC(=O)c1cc(S(=O)(=O)N2CCCCCC2)ccc1OC (stereo not drawn) | 19.4%
55 | O=c1ccc2cc(S(=O)(=O)Nc3ccccc3F)ccc2o1 | 17.6%
56 | Cc1ccc(-n2cnc3ncnc(-c4ccccc4)c32)cc1 | 15.5%
57 | CC(C)=CCC/C(C)=C/C(=O)O | 8.44%
58 | Cc1ccc2c(c1)C1C[N+](C)(CC(=O)c3ccccc3)CCC1N2C(=O)c1ccccc1Cl (stereo not drawn) | -4.6%
59 | CCOC(=O)Nc1ccc2c(c1)N(C(=O)CN1CCN3CCCC3C1)c1ccccc1CC2 (stereo not drawn) | 11.3%
60 | COCCNC(=O)CN1C(=O)CSc2ncccc21 | 11.6%
61 | C[C@H]1CC[C@]2(O[C@@H](CCO)C[C@@H](O)[C@@H]2O)O1 | 23.4%
62 | O=C(OCC(=O)N1CCCCCC1)c1cnc(Cl)c(Cl)c1 | 2.9%
63 | COC(=O)c1c(NC(=O)CSc2nncs2)sc2c1CCCCC2 | 52.6% (active)
64 | Cc1ccc(Cn2nnc3c(=O)[nH]c(C4CCN(S(=O)(=O)/C=C/c5ccccc5)CC4)nc32)cc1 | 17.8%
65 | CCOC(=O)Cc1ncccc1C(=O)Nc1ccc(OC)cc1 | -4.31%
66 | CCSc1ncnc2c(C#N)c3n(c12)CCCCC3 | 32.7%
67 | CCCSC(=S)NC1CCS(=O)(=O)C1 (stereo not drawn) | 8.59%
68 | NC(=O)COc1ccc(/C=N/NC(=O)C2CCCN2S(=O)(=O)c2ccc(Cl)cc2)cc1 (stereo not drawn) | 4.5%
69 | CCOc1ccc(N/C(N)=N/c2nc(C)c(C)c(=O)[nH]2)cc1 | 12.2%
70 | COc1cccc(CN2CCN(Cc3ccc4cccc(F)c4n3)CC2CCO)c1 (stereo not drawn) | 6.61%
71 | COc1ccc(OC)c(NC(=O)CN(Cc2ccc(Cl)cc2)S(C)(=O)=O)c1 | 9.4%
72 | CCn1ncc(Br)c1C(=O)Nc1cc(C)ccc1F | 38.3%

Row | Compound | inhibition
73 | COc1ccc(/C=N/Nc2ccccc2C(=O)O)cc1 | 17%
74 | O=C(Nc1nc(-c2ccco2)c(-c2ccco2)s1)c1ccco1 | 69.5% (active)
75 | c1ccc(-c2nnc3n2NC(c2ccc4c(c2)OCO4)S3)cc1 (stereo not drawn) | 57.2% (active)
76 | O=C(CCCNS(=O)(=O)c1cccc2nsnc12)NCCN1CCN(c2ccccc2F)CC1 | 1.63%
77 | Cc1ccc2nc(/C(C#N)=C\c3ccc(OC(=O)c4cccs4)cc3)[nH]c2c1 | -4.69%
78 | Cc1cccc(OP(=O)(Nc2c(C)n(C)n(-c3ccccc3)c2=O)Oc2cccc(C)c2)c1 | 20.4%
79 | NC(=O)c1oc2ccccc2c1NC(=O)CS(=O)(=O)c1ccccc1 | 6.4%
80 | COC(=O)N/N=C/c1ccc(-c2ccc(Cl)c(Cl)c2)o1 | 54.7% (active)
81 | CCCCCNC(=O)C1c2ccccc2Oc2ccccc21 | 18.6%
82 | N/C(Cc1ccc([N+](=O)[O-])cc1)=N\OC(=O)COc1ccc2ccccc2c1 | 60.5% (active)
83 | CCOCCOCCC(C(=O)O)P(=O)(c1ccccc1)c1ccccc1 (stereo not drawn) | 20.6%
84 | Cc1ccccc1-n1nc(SCC(=O)O)sc1=S | -2.14%
85 | COC(C/C=C/C(=O)[C@@H](C)OCc1ccccc1)OC | 56.2% (active)
86 | CNC(=O)c1nnc(Cc2ccc(Cl)cc2)o1 | 13.1%
87 | Cc1cc(C)c(-c2c(O)c3ccccc3n(C)c2=O)c(C)c1 | 4.89%
88 | Cc1c(S(=O)(=O)NCc2ccccc2)c(=O)n(C)c(=O)n1C | 4.82%
89 | CCC(CC)NC(=O)/C=C/c1cccc([N+](=O)[O-])c1 | 17.4%
90 | COc1ccc(N(Cc2cc3ccc(C)cc3[nH]c2=O)S(=O)(=O)c2ccccc2)cc1 | 48.9%
91 | O=C1CCC[C@@H]2CC(N3CCCCC3)C[C@@H]3CCN1[C@H]23 (stereo partly drawn) | 29.3%
92 | N#C/C(=C\c1ccccc1C(F)(F)F)C(=O)Nc1ccccc1F | 71.2% (active)
93 | Cc1cc(C)c(S(=O)(=O)c2ccccc2)c(OC(=O)c2c(F)cccc2Cl)n1 | 64.7% (active)
